{
  "source": "PubChem BioAssay",
  "data": [
    {"assay": "compound effects on hepatocellular carcinoma cell viability – HepG2, calcein-AM fluorescence, 48 h, basal, profiling panel (AID 1164)", "conditions": "higher = more signal", "values": [
      {"molecule": "COc1c(C)cc(-c2cc3c(c(-c4ccccc4)n2)[Si](C(C)C)(C(C)C)OC3)cc1C", "z-score": -0.43},
      {"molecule": "Cc1ccc(S[C@]2(C(=O)NCC(C)C)CC(=O)N(Cc3ccccc3Cl)[C@@H]2c2ccc(CO)cc2I)cc1", "z-score": -0.752},
      {"molecule": "O=C1O[C@@H](c2ccccc2)[C@@H](c2ccccc2)N2[C@@H](c3ccccc3OCCO)[C@]3(C(=O)Nc4ccc(C#CC5=CCCCC5)cc43)[C@@H](C(=O)NC[C@H](O)c3ccccc3)[C@H]12", "z-score": -3.07},
      {"molecule": "O=C(O)[C@H](Cc1ccccc1)n1cc(-c2ccccn2)nn1", "z-score": -0.129},
      {"molecule": "CC1CC/C=C\\[C@H]2OC34C=CCN(CCN5CCOCC5)C(=O)[C@H]3N(CCO)C(=O)[C@@H]4C2C(=O)O1", "note": "(stereo not given in full)", "z-score": -0.186},
      {"molecule": "CCOC(=O)C[C@H]1[C@H](OC(=O)c2ccc(-c3ccccc3)cc2)[C@@H](NC(=O)C2CCCCC2)c2cc(OCCCO)ccc2N1C(=O)c1ccccc1", "z-score": 0.137},
      {"molecule": "COCCCNC(=O)[C@@]1(Sc2ccc(C)cc2)CC(=O)N(Cc2cc(C(F)(F)F)cc(C(F)(F)F)c2)[C@@H]1c1ccc(CO)cc1", "z-score": 0.584},
      {"molecule": "CCCC[C@@H]1C[C@H]1[C@@H](NC(=O)c1cccnc1)c1ccc(-c2ccccc2)cc1", "z-score": -0.886},
      {"molecule": "O=C1O[C@@H](c2ccccc2)[C@@H](c2ccccc2)N2[C@@H](c3ccc(O)cc3)[C@]3(C(=O)Nc4ccc(C#CCCO)cc43)[C@@H](C(=O)Nc3nc4ccccc4s3)[C@H]12", "z-score": 0.609},
      {"molecule": "O=C(O)[C@]1(Cc2ccccc2)N=C(c2ccc(OCCCO)cc2)O[C@@H]1c1ccccc1", "z-score": 0.493},
      {"molecule": "Cc1ccc(S[C@]2(C(=O)NCc3ccccc3)CC(=O)N(C(C)C)[C@@H]2c2ccc(CO)cc2I)cc1", "z-score": -0.274},
      {"molecule": "Cc1ccc(C(C)CC(O)C2C=CC3C(=O)N(c4ccccc4)C(=O)C3N2Nc2ccc(C(C)C)cc2)o1", "note": "(stereo not given)", "z-score": 0.137},
      {"molecule": "C=CC[C@]12N=C(c3ccc(OCCCO)cc3)O[C@H]1c1ccccc1N(C)C2=O", "z-score": -0.593},
      {"molecule": "C=C(COC)/C(=C/C[C@@H](OC(=O)c1ccncc1)c1ccc(CO)o1)c1cnc2ccccc2c1", "z-score": -0.607},
      {"molecule": "O=C1NC(=O)C2C1C=CC(C(O)c1cc(C(F)(F)F)cc(C(F)(F)F)c1)N2Nc1ccc(Cl)cc1Cl", "note": "(stereo not given)", "z-score": -2.76}
    ]},
    {"assay": "compound effects on multiple myeloma cell viability – MM1S, calcein-AM fluorescence, 48 h, basal, profiling panel (AID 1165)", "conditions": "higher = more signal", "values": [
      {"molecule": "O=C1c2ccccc2[C@](Cc2ccccc2I)(C(=O)NCCN2CCOCC2)[C@H](c2ccc(CO)cc2)N1Cc1ccccc1", "z-score": 0.211},
      {"molecule": "CN(C)CCCCNC(=O)[C@H]1C[C@H]2C(=O)N3CCC[C@H]3C(=O)N2[C@H]1c1ccc(O)cc1", "z-score": 0.26},
      {"molecule": "C=C(CCCC)C(=O)CC[C@@H](OC(=O)c1ccccc1-c1ccccc1C(=O)O)c1cccc(OCCO)c1", "z-score": -3.41},
      {"molecule": "C=C(C(=O)CC[C@H](OC(=O)c1cccnc1)c1ccc(CO)o1)C(C)C", "z-score": -0.66},
      {"molecule": "COc1ccc(C#Cc2ccc3c(c2)[C@]2(C(=O)N3)[C@H](C(=O)N3CCc4cc(OC)c(OC)cc4C3)[C@H]3C(=O)O[C@H](c4ccccc4)[C@H](c4ccccc4)N3[C@@H]2c2ccc(O)cc2)cc1", "z-score": -0.229},
      {"molecule": "[N-]=[N+]=NCc1ccccc1C[C@@]1(C(=O)N2CCCCC2)N=C(c2ccc(OCCCO)cc2)O[C@@H]1c1ccccc1N=[N+]=[N-]", "z-score": -3.11},
      {"molecule": "C=C[C@@H](COC(C)=O)NS(=O)(=O)c1ccc(Br)cc1", "z-score": -2.08},
      {"molecule": "CCOC(=O)C[C@H]1[C@H](OC(=O)c2ccc(-c3ccccc3)cc2)[C@@H](NC(=O)c2ccc3ccccc3c2)c2cc(OCCCO)ccc2N1C(=O)c1ccc2ccccc2n1", "z-score": 0.477},
      {"molecule": "CC(C)(C)OC(=O)CC[C@]1(C(=O)NCCN2CCOCC2)N=C(c2ccc(OCCCO)cc2)O[C@H]1c1ccccc1", "z-score": 0.251},
      {"molecule": "C=CCOC(=O)[C@@H]1[C@H]2C(=O)O[C@H](c3ccccc3)[C@H](c3ccccc3)N2[C@H](c2ccc(OCCOC(=O)[C@H]3C[C@H]4C(=O)N[C@@H](CC(C)C)C(=O)N4[C@H]3c3ccc(O)cc3)cc2)[C@@]12C(=O)Nc1ccc(I)cc12", "z-score": 0.38},
      {"molecule": "O=C(CS)NCCCCCCNC(=O)[C@@H]1C[C@@H]2C(=O)N3CCC[C@H]3C(=O)N2[C@@H]1c1cccc(OCCO)c1", "z-score": 0.0848},
      {"molecule": "COc1ccccc1CN1C(=O)c2ccccc2[C@@H](C(=O)NC(C)C)[C@@H]1c1ccc(CO)cc1", "z-score": 0.472},
      {"molecule": "C=CCOC(=O)[C@@H]1[C@H]2C(=O)O[C@H](c3ccccc3)[C@H](c3ccccc3)N2[C@H](c2ccc(OCCOC(=O)[C@H]3C[C@H]4C(=O)N[C@@H](CCCCNC(C)=O)C(=O)N4[C@H]3c3cccc(OCCO)c3)cc2)[C@@]12C(=O)Nc1ccc(I)cc12", "z-score": -0.387},
      {"molecule": "O=C1OCC=C[C@H]2OC34C=CCN(Cn5nnc6ccccc65)C(=O)[C@H]3N(CCCCCCO)C(=O)[C@@H]4[C@@H]12", "note": "(stereo not given in full)", "z-score": 1.15},
      {"molecule": "COC(=O)Cn1c(C(=O)N2CCCC2)cc2c1C[C@H]1CN(C(=O)c3ccccc3)[C@@](Cc3ccc(F)cc3)(C(=O)OC)[C@@H]21", "z-score": -0.297},
      {"molecule": "COc1cc(OC)c(C(O)C2C=CC3C(=O)N(c4ccccc4)C(=O)C3N2Nc2ccc(C#N)cc2)cc1Br", "note": "(stereo not given)", "z-score": -0.475},
      {"molecule": "COc1ccc([Si](C)(C)[C@@H]2[C@@H](CC(=O)N3CCC[C@H]3CO)O[C@]3(C(=O)N(Cc4ccc(N5C(=O)c6cccc7cccc5c67)cc4)c4ccccc43)[C@H]2C)cc1", "z-score": -2.75},
      {"molecule": "CC=CC(O)C1C=CC2C(=O)N(c3ccccc3)C(=O)C2N1Nc1ccccc1", "note": "(stereo not given)", "z-score": 0.214},
      {"molecule": "CC(C)C(=C=CC[C@@H](O)c1ccccc1OCCO)C[C@@H](O)COCc1ccccc1", "z-score": -0.338},
      {"molecule": "CC(C)(C)N1CC=CC23O[C@@H]4C=CCOC(=O)[C@@H]4[C@H]2C(=O)N(CCCO)[C@@H]3C1=O", "note": "(stereo not given in full)", "z-score": 0.656},
      {"molecule": "COc1c(C)cc(-c2cc3c(c(-c4ccccc4)n2)[Si](C(C)C)(C(C)C)OC3)cc1C", "z-score": -1.51},
      {"molecule": "Cc1ccc(S[C@]2(C(=O)NCC(C)C)CC(=O)N(Cc3ccccc3Cl)[C@@H]2c2ccc(CO)cc2I)cc1", "z-score": -1.94},
      {"molecule": "O=C1O[C@@H](c2ccccc2)[C@@H](c2ccccc2)N2[C@@H](c3ccccc3OCCO)[C@]3(C(=O)Nc4ccc(C#CC5=CCCCC5)cc43)[C@@H](C(=O)NC[C@H](O)c3ccccc3)[C@H]12", "z-score": -3.25},
      {"molecule": "O=C(O)[C@H](Cc1ccccc1)n1cc(-c2ccccn2)nn1", "z-score": 0.228},
      {"molecule": "CC1CC/C=C\\[C@H]2OC34C=CCN(CCN5CCOCC5)C(=O)[C@H]3N(CCO)C(=O)[C@@H]4C2C(=O)O1", "note": "(stereo not given in full)", "z-score": 0.237},
      {"molecule": "CCOC(=O)C[C@H]1[C@H](OC(=O)c2ccc(-c3ccccc3)cc2)[C@@H](NC(=O)C2CCCCC2)c2cc(OCCCO)ccc2N1C(=O)c1ccccc1", "z-score": -0.412},
      {"molecule": "COCCCNC(=O)[C@@]1(Sc2ccc(C)cc2)CC(=O)N(Cc2cc(C(F)(F)F)cc(C(F)(F)F)c2)[C@@H]1c1ccc(CO)cc1", "z-score": 1.35},
      {"molecule": "CCCC[C@@H]1C[C@H]1[C@@H](NC(=O)c1cccnc1)c1ccc(-c2ccccc2)cc1", "z-score": -1.14},
      {"molecule": "O=C1O[C@@H](c2ccccc2)[C@@H](c2ccccc2)N2[C@@H](c3ccc(O)cc3)[C@]3(C(=O)Nc4ccc(C#CCCO)cc43)[C@@H](C(=O)Nc3nc4ccccc4s3)[C@H]12", "z-score": -2.66},
      {"molecule": "O=C(O)[C@]1(Cc2ccccc2)N=C(c2ccc(OCCCO)cc2)O[C@@H]1c1ccccc1", "z-score": 0.427},
      {"molecule": "Cc1ccc(S[C@]2(C(=O)NCc3ccccc3)CC(=O)N(C(C)C)[C@@H]2c2ccc(CO)cc2I)cc1", "z-score": -2.35},
      {"molecule": "Cc1ccc(C(C)CC(O)C2C=CC3C(=O)N(c4ccccc4)C(=O)C3N2Nc2ccc(C(C)C)cc2)o1", "note": "(stereo not given)", "z-score": -1.41},
      {"molecule": "C=CC[C@]12N=C(c3ccc(OCCCO)cc3)O[C@H]1c1ccccc1N(C)C2=O", "z-score": -1.14},
      {"molecule": "C=C(COC)/C(=C/C[C@@H](OC(=O)c1ccncc1)c1ccc(CO)o1)c1cnc2ccccc2c1", "z-score": -0.164},
      {"molecule": "O=C1NC(=O)C2C1C=CC(C(O)c1cc(C(F)(F)F)cc(C(F)(F)F)c1)N2Nc1ccc(Cl)cc1Cl", "note": "(stereo not given)", "z-score": -3.69}
    ]}
  ]
}
